According to the supplement of paper PMC6555819:

How the values were obtained:
Assay in all cases: PBM binding z-score (relative to random genomic background probes); higher = stronger binding; sequences stand for … in GC…GCGATTGACAGCGTAGAATGAAGG
[1] = tested on: RARb homodimer (NR concentration 270 nM)
Outline: (§1)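 Regression normalization was applied to scanned fluorescence from custom Agilent 4×180K protein-binding microarrays. Before scanning, arrays were incubated 1 h with ligand-free nuclear receptor dimers, and binding was detected with antibodies against each partner (one per run). Binding z-scores use the random background probes as reference.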

[2] = tested on: RARg:RXRa (NR concentration 270 nM, RXRa partner concentration 90 nM)
Outline: as §1

[3] = tested on: RARg homodimer (NR concentration 270 nM)
Outline: as §1

[4] = tested on: RXRa DBDmut IVT, anti-RXR (DBD mutation: RXRa K156A/R161A, NR concentration 90 nM)
Outline: as §1

[5] = tested on: RXRa homodimer (NR concentration 180 nM)
Outline: as §1

[6] = tested on: THRa:RXRa (NR concentration 90 nM, RXRa partner concentration 90 nM)
Outline: as §1

[7] = tested on: THRa homodimer (NR concentration 90 nM)
Outline: as §1

[8] = tested on: VDR homodimer (NR concentration 270 nM)
Outline: as §1

Sequence	PBM binding z-score [1]	PBM binding z-score [2]	PBM binding z-score [3]	PBM binding z-score [4]	PBM binding z-score [5]	PBM binding z-score [6]	PBM binding z-score [7]	PBM binding z-score [8]
GGAACGAGGGCAAAGTGGATAGCATCTGTCGACG	1.05	1.54	1.53	2.28	1.21	0.965	-0.332	1.01
GCTTACGGGTAAAAGGTTATAGCATGAATAGAAT	1.59	2.68	1.35	0.423	3.38	1.64	-0.0699	0.48
CATACAGGGTCAGCTAGGCCTGAGTAGGGACGGC	2.93	4.26	4.49	1.02	4.15	2.71	0.977	0.628
CGGACTAGGTCATCCAGGACAGTGAATACATTGA	2.76	3.66	4.36	1.7	2.43	3.48	1.79	1.59
TCTCGGAGGACACGAAGGTCAGAGCTTTCCAGAG	3.78	2.79	3.63	0.904	1.69	2.87	0.784	1.03
CCTGCTAGGTCATCGTCAGCTAATCTACAGTATG	3.08	4.09	5.07	2.37	3.06	2.92	1.19	0.596
AGAATTAGGTTACCAAAGATCAGGGAAACGCTTG	0.444	0.812	0.884	0.172	0.88	1.12	0.308	-0.053
TCTAGTTGGTCACGGAAGTCACACACGACGGGTA	1.41	1.36	1.54	0.587	1.21	0.441	0.354	0.0407
ATCGAAAGATCGTGAGGTGAGTATACAGAAAGGC	-0.106	0.546	0.519	-0.575	0.649	1.73	0.91	-0.449
CCCACTGGGCCACGAAAGGTCATTGATTCAGTGA	4.6	4.7	4.33	-0.145	4.87	4.11	1.09	2.4
ATCGAAAGGTTGACGAGGTGAGTATACACCGTTT	1.28	1.47	1.51	0.0329	1.65	2.62	0.747	0.362
GCTATCAGGCCATTTGGGTCACTCAATGACGGGC	2.39	1.19	1.66	0.754	0.858	2.55	1.57	0.781
CAAACTAGGTCAAGGTAAAAGTCGGTTTGTGCCA	3.47	3.84	5.09	1.52	2.93	3.03	1.49	0.742
CGTCCAAGGTCAATGCTAGGTAAGTGAAAGCATT	3.93	5.7	6.12	3.33	4.48	3.84	2	2.06
TTACCAAGGTGAGTTGAGGTCGTTGATCCAACTC	1.84	1.33	1.18	0.713	1.56	4.72	2.28	2.18
AGAATGAGGTTATACGTATATCAGGGAAGAAAGT	0.94	1.77	1.35	1.42	2.34	2.5	0.645	0.832
TGGAGTAGGTTAGGGGCATTCAGAATGGCGTCGA	1.6	0.847	0.846	-0.404	0.803	1.51	1.06	1.57

Sequence	PBM binding z-score [1]	PBM binding z-score [2]	PBM binding z-score [3]	PBM binding z-score [4]	PBM binding z-score [5]	PBM binding z-score [6]	PBM binding z-score [7]	PBM binding z-score [8]
CGTCAAAGTTCAAAGTAACGTAACAGAAAGCAGC	3.42	5.52	5.99	4.98	4.88	1.72	-0.272	4.15
TAGCCTATGTCATGCGGGCCAGTATAGTGTCGGC	-0.116	-0.1	-0.059	-0.904	0.0276	-0.313	-0.992	-0.661
TCTTGTAGATCAACAGCAGGTTAAGAAAGATCGA	0.0548	0.165	-0.0185	0.681	0.512	0.308	-0.504	-0.471
CAAACTAGGTCAAAGGTCAAAGTCGAGCCAACCA	4.96	8.83	7.42	2.87	10.2	4.74	1.83	3.41
CGAACGAGGGCATGAGGTGATAGCAAATGCCGAT	1.11	1.88	1.83	1.56	1.32	2.26	0.557	0.945
AGTCAATGTTCAGGACGAGGTAACGTAAAGCACG	0.0341	0.243	0.459	-0.371	0.279	2.16	1.78	0.209
TGTCAAAGTTCAAAGGTAACGTACGTATCCACAC	3.77	6.34	5.94	4.49	6.98	2.98	0.0494	4.29
GCAGACAGGTGAAACACAGGTAACTCAGGGTGGC	0.58	1.37	0.385	-0.322	0.982	1.28	-0.504	-0.7
CCGAGTAGGTTATGGGGCATTGAGGCAACGGTGA	1.14	0.411	0.507	-0.0381	0.499	0.886	0.453	-0.13
AGAATGAGGTTATACGTACATCAGGGAAGAAAGT	0.803	1.95	1.32	1.73	2.32	2.13	0.372	1.22
CAAACTAGGTCAAGGTCAAACTCGGTTTGTGCCA	5.07	6.04	6.55	3.28	5.73	4.64	3.95	3.81
TCATATAGGTAAAAGGTGAAAGTGGGTGTGGTAA	2.35	2.16	1.01	1.87	3.15	2.07	1.12	0.877
ACTACTTGGTCAGCTGAGGTCACACACAATTCGG	4.44	4.3	4.38	1.76	4.45	5.04	5.43	3.73
AATACAGGGTCATCGTAGGCCGGAGTACGCACAG	3.49	5.55	5.08	3.69	6.23	4.13	1.46	3.63
ACAGACAGGTGAGTGAAGGTAACTCACCTGGACG	0.335	0.343	0.628	-0.647	0.429	1.83	-0.0711	-0.74
TTACCAAGGTGAGCTGAGTTCGTTGATCCAACTC	0.421	0.2	0.307	0.458	0.157	2.71	0.173	3.63
CCTTACGGGACACTGACAGGTTATAGCATTTGGA	0.492	0.652	0.903	0.645	0.341	0.178	0.0512	-0.0453
